Measured values published in PubChem BioAssay (NCI).
The panel holds about 83,000 compounds, 20% with a hit somewhere; the sample as a whole holds those more often.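 A percent growth of 40 corresponds to 60% growth inhibition; 0 means no net growth; -100 means all cells died. Active threshold: below 10.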 A number with no mark means an inactive call. Active and inactive are the calls of the source.

Assays:
Test in all cases: NCI-60 one-dose screen, 48 h (100 = growth as untreated, 0 = no growth, -100 = all killed)
Settings in all cases: 10 µM unless noted
NCI-H23 lung = test system: NCI-H23 lung
NCI-H226 lung = test system: NCI-H226 lung
NCI-H322M lung = test system: NCI-H322M lung
HOP-62 NSCLC = test system: HOP-62 NSCLC
NCI-H460 lung = test system: NCI-H460 lung
NCI-H522 lung = test system: NCI-H522 lung
786-0 renal = test system: 786-0 renal
COLO 205 colon = test system: COLO 205 colon
DU-145 prostate = test system: DU-145 prostate
K-562 leukemia = test system: K-562 leukemia
MALME-3M melanoma = test system: MALME-3M melanoma
MDA-MB-231 breast = test system: MDA-MB-231 breast
RXF 393 renal = test system: RXF 393 renal
SF-268 CNS = test system: SF-268 CNS
SF-295 CNS = test system: SF-295 CNS
SF-539 CNS = test system: SF-539 CNS
UACC-257 melanoma = test system: UACC-257 melanoma
M14 melanoma = test system: M14 melanoma
HOP-92 NSCLC = test system: HOP-92 NSCLC
A549/ATCC NSCLC = test system: A549/ATCC NSCLC

| SMILES | growth (NCI-H23 lung) | growth (NCI-H226 lung) | growth (NCI-H322M lung) | growth (HOP-62 NSCLC) | growth (NCI-H460 lung) | growth (NCI-H522 lung) | growth (786-0 renal) | growth (COLO 205 colon) | growth (DU-145 prostate) | growth (K-562 leukemia) | growth (MALME-3M melanoma) | growth (MDA-MB-231 breast) | growth (RXF 393 renal) | growth (SF-268 CNS) | growth (SF-295 CNS) | growth (SF-539 CNS) | growth (UACC-257 melanoma) | growth (M14 melanoma) | growth (HOP-92 NSCLC) | growth (A549/ATCC NSCLC) |
| --- | --- | --- | --- | --- | --- | --- | --- | --- | --- | --- | --- | --- | --- | --- | --- | --- | --- | --- | --- | --- |
| C=CCn1c(SCC(=O)Nc2ccc(C(=O)/C=C/c3cc(OC)c(OC)c(OC)c3)cc2)nnc1-c1cc(-c2ccc(S(N)(=O)=O)cc2)nc2ccccc12 | 88.9% | 90.7% | 105% | 111% | 94.9% | 92.7% | 101% | 109% | 105% | 48.2% | 97.1% | 83.1% | 64.6% | 94.6% | 99% | 86.6% | 96.1% | 95.6% |  |  |
| CN(C)CC1C(=O)O[C@H]2[C@H]1CC/C(COC(=O)NCc1ccc(Cn3c(=O)sn(CCCI)c3=O)cc1)=C\CC[C@@]1(C)O[C@@H]21 (stereo partly specified) | 55.3% | -27.4% (active) | 95.1% | 83.8% | 100% | -84.3% (active) | -73.2% (active) | -63% (active) | -69.8% (active) | -0.241% (active) | -75.6% (active) | 60.4% | -87% (active) | 57.7% | 96.8% | 24.4% | -39.8% (active) | -56.7% (active) | -87.2% (active) |  |
| COc1cccc2cc(N(C)c3nc(C)nc4c3CCC4)ccc12 | 22.4% | 25.8% | 59.1% | 14.7% | 6.85% (active) | -16.9% (active) | 3.77% (active) | -66.4% (active) | 5.3% (active) | 10.4% | 57.4% | 24.8% | 44% | 25.9% | 15.3% | -0.597% (active) | 59.1% | 6.91% (active) |  | 14.8% |
| CCCC1Cc2cc(-n3nc(C)c4c3CC(C)(C)CC4=O)cc(NC3CCC(O)CC3)c2C(=O)N1 (stereo unspecified) | 34.5% | 47.7% | 50.5% | 40.1% | 18% | 39.1% | 49.9% | 14% | 53.7% | 14.3% | 12.3% | -15.1% (active) | 65.3% | 65.3% | 21% | 34.4% | 37.1% | 33.7% |  | 31.6% |
| O=c1c(Cc2ccc(F)cc2)cc(-c2ccccc2)nn1C/C(=N/O)c1ccccc1 | 49% | 57.1% | 70% | 62.7% | 37.4% | 42.6% | 69.2% | 47.9% | 79.6% | 29.2% | 35.8% | 43.1% | 28.5% | 52.6% | 31.9% | 81.9% | 53.8% | 37.5% |  | 24.2% |
| COc1ccc2c(c1)c(-c1nc(-c3cn(C)c4ccncc34)cs1)cn2C | 92.2% | 113% | 95.7% | 94.7% | -64.5% (active) | 87.3% | 84.8% | 92.6% | -21.9% (active) | -48.9% (active) | -53.6% (active) | -61.2% (active) | -91.7% (active) | 88.5% | 55.3% | 57.4% | 114% | -90.3% (active) |  | 2.44% (active) |
| CCN1CCN(C(=O)[C@]23CC[C@@H](C)[C@H](C)[C@@H]2C2=CC[C@@H]4[C@@]5(C)C/C(=C/c6ccncc6)C(=O)C(C)(C)[C@@H]5CC[C@@]4(C)[C@]2(C)CC3)CC1 | 20.8% | 24.7% | 53.2% | 33.2% | -6.85% (active) | 23.4% | 19.6% | -15.6% (active) | 41.8% | 9.31% (active) | -9.75% (active) | 2.96% (active) | -18.7% (active) | 49% | 28.5% | -80.2% (active) | 25.6% | 25.4% |  | 25.5% |
| COc1ccc(-c2cc(-c3ccc(Cl)cc3)c(C#N)c(=O)n2CCCCC(=O)NO)cc1 | 84.9% | 77.2% | 77.3% | 66.5% | 99.1% | 58.8% | 80.2% | 86.3% | 78.2% | 61.8% | 73.3% | 52.1% | 37.3% | 85.2% | 90.2% | 82.5% | 80% | 72.6% |  | 82.7% |
| CNC(=O)c1cc(Oc2ccc3nc(NC(=O)Nc4ccc(F)cc4F)sc3c2)ccn1 | 47% | 52.8% | 62.2% | 60.7% | 63% | 68.7% | 64% | 87.1% | 65.7% | 71.5% | 46.2% | 47.7% | 42.3% | 76.1% | 76.7% | 61.7% | 74.3% | 69.1% |  | 44.8% |
| Nc1nc(=O)n([C@H]2CC=C(CO)O2)cc1F | 98.5% | 99.6% | 95.9% | 99.1% | 98.4% | 80.7% | 102% | 107% | 107% | 96.5% | 97.9% | 101% | 99.3% | 99.3% | 102% | 107% | 95.4% | 105% |  | 89.7% |
| Fc1ccc(/C=C/c2cc(/C=C/c3ccc(F)cc3)n(-c3cc(F)cc(F)c3)n2)cc1 | 98.3% | 109% | 86.5% | 96% | 107% | 61.7% | 77.4% | 119% | 99.9% | 66.4% | 98.1% | 101% | 112% | 102% | 93.5% | 103% | 106% | 87.7% |  | 90.8% |
| O=C(CN1C(=O)NC2NC(=O)NC21)N/N=C/c1cccc([N+](=O)[O-])c1 (stereo unspecified) | 104% | 94% | 108% | 107% | 107% | 97.3% | 106% | 122% | 110% | 103% | 105% | 104% | 104% | 99% | 102% | 100% | 118% | 109% |  |  |
| O=C(O)/C=C\C(=O)Nc1ccc2c(c1)Cc1cc(F)ccc1-2 | 95.9% | 98.3% | 99.7% | 87.9% | 110% | 90.9% | 99.7% | 105% | 111% | 104% | 98.9% | 112% | 114% | 96% | 96.4% | 94.9% | 115% | 96.4% |  | 106% |
| C=C1C(=O)O[C@H]2[C@H]1CC/C(CNC(=O)/C=C/c1cc(OC)c(OC)c(OC)c1)=C\CC[C@@]1(C)O[C@@H]21 | -31.3% (active) | -61.8% (active) | 60% | 26% | 82.3% | -93.5% (active) | -68.5% (active) | -86.5% (active) | 7.86% (active) | -9.87% (active) | -36.6% (active) | 5.65% (active) | -88% (active) | 28.1% | 50.4% | -36% (active) | -26.1% (active) | -32.3% (active) |  | 40% |
| CCCn1cnc2c(c1=N)C(c1ccc(Cl)cc1)c1sc3c(F)cccc3c1O2 (stereo unspecified) | 81.8% | 85.5% | 75.6% | 96.9% | 66.2% | 69.7% | 69.3% | -67.9% (active) | 82.2% | 29.1% | 49.8% | 69.7% | 72% | 83.8% | 93.8% | 85.6% | 105% | 70.7% |  |  |
| Cc1oc2ccc(O)c(CN3CCCCCC3)c2c1C(=O)Nc1ccc(C(F)(F)F)cc1 | 69.9% | 72.4% | 69.3% | 70.4% | 51.5% | 72.5% | 49.5% | 48.7% | 64.8% | 29.6% | 49.9% | 49% | 50.4% | 75.4% | 48.8% | 61.2% | 82% | 58.1% |  | 61.2% |
